Test in all cases: DAPPL (digital affinity profiling via proximity ligation, sequencing); 10 mM Tris-HCl pH 7.5, 50 mM NaCl, 1 mM DTT, 4% glycerol, room temperature, 30 min; GST-TFs on glutathione beads, 16-mer random dsDNA library, 0.1% formaldehyde crosslink after washing; high values mean tight binding
Common to all, as to conditions: protein: recombinant; tags: N-terminal GST; dsDNA, one strand shown

One test deals with T1, FLI1 (Homo sapiens, UniProt Q01543 1-452).
T1 sequence: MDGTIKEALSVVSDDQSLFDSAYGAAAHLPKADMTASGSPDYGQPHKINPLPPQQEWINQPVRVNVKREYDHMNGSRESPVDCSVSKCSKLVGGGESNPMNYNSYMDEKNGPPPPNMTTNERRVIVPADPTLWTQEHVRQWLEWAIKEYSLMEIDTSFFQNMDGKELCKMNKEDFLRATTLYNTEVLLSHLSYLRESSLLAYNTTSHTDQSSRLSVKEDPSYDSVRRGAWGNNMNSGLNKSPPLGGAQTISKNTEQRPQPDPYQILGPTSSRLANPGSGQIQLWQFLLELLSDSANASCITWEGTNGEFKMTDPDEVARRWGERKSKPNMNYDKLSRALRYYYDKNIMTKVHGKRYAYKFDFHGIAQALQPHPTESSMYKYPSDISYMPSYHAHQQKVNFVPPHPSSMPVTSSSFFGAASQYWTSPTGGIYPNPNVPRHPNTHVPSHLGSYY
In outline: (§1)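 A tag-only sample was pooled with DNA-barcoded human transcription factors that had been expressed in yeast as GST fusions and captured on glutathione beads. The pools were incubated for 30 min at room temperature with 200 nmole of a random double-stranded 16-mer DNA library in Tris/NaCl/DTT/glycerol buffer, then washed, crosslinked with 0.1% formaldehyde, proximity-ligated (BsaI/T4 ligase, 1 h, 37 °C), PCR-amplified and sequenced on an Illumina NextSeq500. Binding signal is each hexamer's read frequency for a factor divided by its frequency for the tag-only sample.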

A further test addresses T2, ELK1 (Homo sapiens, UniProt P19419 1-428).
T2 sequence: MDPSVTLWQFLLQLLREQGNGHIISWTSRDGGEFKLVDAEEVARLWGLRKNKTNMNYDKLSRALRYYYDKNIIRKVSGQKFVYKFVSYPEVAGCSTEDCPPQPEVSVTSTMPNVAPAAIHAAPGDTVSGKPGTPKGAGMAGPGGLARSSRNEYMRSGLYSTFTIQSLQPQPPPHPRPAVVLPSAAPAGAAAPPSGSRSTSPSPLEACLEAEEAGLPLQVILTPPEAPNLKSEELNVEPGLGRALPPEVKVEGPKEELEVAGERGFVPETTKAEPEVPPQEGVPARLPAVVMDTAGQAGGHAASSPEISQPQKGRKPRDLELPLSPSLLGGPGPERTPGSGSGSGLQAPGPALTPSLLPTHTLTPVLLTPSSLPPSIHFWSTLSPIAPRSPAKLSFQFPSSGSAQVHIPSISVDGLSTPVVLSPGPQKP
The method, boiled down: as §1

Another test has as its target T3, GABPA (Homo sapiens, UniProt Q06546 1-454).
T3 sequence: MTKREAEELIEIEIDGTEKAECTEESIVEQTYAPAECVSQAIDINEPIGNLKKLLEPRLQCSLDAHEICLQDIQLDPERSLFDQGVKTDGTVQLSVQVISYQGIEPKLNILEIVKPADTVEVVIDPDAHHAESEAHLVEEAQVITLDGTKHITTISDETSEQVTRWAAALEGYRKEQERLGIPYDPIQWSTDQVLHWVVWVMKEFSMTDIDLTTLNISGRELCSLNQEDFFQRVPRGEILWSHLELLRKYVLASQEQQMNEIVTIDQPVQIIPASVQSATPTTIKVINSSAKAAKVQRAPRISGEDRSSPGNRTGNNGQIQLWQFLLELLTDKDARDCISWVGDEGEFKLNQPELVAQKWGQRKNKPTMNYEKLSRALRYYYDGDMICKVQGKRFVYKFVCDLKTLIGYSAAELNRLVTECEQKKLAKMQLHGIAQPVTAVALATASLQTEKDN
The method, boiled down:
as §1

The target in another test is T4, ERG (Homo sapiens, UniProt P11308 1-479).
T4 sequence: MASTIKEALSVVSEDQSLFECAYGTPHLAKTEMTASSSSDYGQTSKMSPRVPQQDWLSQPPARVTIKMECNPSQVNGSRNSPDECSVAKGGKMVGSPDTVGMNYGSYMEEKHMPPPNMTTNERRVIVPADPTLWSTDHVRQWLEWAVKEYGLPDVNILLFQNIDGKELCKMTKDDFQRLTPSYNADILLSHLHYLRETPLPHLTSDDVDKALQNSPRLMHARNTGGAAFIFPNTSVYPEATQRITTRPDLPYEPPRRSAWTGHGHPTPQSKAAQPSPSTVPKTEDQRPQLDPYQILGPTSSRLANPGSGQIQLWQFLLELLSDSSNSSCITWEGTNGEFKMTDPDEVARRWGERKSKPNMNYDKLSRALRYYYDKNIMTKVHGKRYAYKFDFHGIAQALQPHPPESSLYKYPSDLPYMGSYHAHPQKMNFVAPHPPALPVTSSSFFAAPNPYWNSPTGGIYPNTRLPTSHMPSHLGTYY
In outline: as §1

The next test has as its target ELF1 (Homo sapiens, UniProt P32519 1-619). The method, boiled down: as §1
For another test, the target named is T5, EHF (Homo sapiens, UniProt Q9NZC4 1-300).
T5 sequence: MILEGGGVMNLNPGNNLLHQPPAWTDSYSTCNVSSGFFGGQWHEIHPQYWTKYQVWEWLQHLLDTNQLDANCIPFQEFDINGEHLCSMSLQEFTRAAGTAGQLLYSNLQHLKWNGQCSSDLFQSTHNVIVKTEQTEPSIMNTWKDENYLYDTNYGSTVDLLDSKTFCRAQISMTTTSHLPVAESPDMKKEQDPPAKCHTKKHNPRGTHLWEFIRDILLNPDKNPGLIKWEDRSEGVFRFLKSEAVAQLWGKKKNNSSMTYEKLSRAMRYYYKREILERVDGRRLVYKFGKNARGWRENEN
In outline: as §1

Another test deals with SPI1 (Homo sapiens, UniProt P17947 1-270). The method, boiled down:
as §1

The next test deals with SPIB (Homo sapiens, UniProt Q01892 1-262). In outline:
as §1

For a further test, the target named is T6, ELK3 (Homo sapiens, UniProt P41970 1-407).
T6 sequence: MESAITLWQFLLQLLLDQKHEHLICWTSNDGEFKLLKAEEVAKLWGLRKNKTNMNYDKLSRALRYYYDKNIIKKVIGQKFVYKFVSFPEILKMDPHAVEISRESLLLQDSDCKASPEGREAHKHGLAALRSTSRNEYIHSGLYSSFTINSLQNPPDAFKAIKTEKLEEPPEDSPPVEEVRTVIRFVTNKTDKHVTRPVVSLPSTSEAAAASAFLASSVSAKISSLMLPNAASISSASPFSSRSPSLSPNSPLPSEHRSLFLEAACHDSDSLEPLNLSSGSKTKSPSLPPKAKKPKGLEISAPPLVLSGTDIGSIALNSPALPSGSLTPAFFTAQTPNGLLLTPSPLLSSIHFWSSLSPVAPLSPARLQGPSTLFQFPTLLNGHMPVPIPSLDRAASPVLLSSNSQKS
In outline: as §1

In a further test the target is T7, FEV (Homo sapiens, UniProt Q99581 1-238).
T7 sequence: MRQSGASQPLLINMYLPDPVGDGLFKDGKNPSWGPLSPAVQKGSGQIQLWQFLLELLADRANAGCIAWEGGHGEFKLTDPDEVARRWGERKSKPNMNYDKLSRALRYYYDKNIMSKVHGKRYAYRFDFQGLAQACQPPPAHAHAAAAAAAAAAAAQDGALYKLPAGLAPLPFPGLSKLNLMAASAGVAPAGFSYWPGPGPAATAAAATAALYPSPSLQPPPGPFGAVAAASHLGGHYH
The method, boiled down: as §1

A further test addresses ETV5 (Homo sapiens, UniProt P41161 1-510). In outline: as §1
Another test concerns the target T8, SPIC (Homo sapiens, UniProt Q8N5J4 1-248).
T8 sequence: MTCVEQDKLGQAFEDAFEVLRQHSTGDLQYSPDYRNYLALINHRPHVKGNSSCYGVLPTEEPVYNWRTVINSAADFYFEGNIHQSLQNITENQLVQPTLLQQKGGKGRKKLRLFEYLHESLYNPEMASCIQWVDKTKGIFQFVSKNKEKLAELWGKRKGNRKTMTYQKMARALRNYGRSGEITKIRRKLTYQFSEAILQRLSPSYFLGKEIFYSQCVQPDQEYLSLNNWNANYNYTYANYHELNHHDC
The method, boiled down: as §1

The target in another test is ELF4 (Homo sapiens, UniProt Q99607 1-663). In outline: as §1
The next test has as its target T9, ELK4 (Homo sapiens, UniProt P28324-2 1-405).
T9 sequence: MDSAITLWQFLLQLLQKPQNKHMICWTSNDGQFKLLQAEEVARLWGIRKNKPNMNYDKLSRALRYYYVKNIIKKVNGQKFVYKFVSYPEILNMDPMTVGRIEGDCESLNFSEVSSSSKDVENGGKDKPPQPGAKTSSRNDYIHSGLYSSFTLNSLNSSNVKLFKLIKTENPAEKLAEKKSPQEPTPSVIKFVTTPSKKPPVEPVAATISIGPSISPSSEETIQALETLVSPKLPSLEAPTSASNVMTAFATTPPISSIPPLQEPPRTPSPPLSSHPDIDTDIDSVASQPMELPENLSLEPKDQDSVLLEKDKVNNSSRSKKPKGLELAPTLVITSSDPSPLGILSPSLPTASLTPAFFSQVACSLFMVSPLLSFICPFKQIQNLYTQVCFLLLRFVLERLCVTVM
The method, boiled down:
as §1

The target of the next test is T10, ETV2 (Homo sapiens, UniProt O00321 1-342).
T10 sequence: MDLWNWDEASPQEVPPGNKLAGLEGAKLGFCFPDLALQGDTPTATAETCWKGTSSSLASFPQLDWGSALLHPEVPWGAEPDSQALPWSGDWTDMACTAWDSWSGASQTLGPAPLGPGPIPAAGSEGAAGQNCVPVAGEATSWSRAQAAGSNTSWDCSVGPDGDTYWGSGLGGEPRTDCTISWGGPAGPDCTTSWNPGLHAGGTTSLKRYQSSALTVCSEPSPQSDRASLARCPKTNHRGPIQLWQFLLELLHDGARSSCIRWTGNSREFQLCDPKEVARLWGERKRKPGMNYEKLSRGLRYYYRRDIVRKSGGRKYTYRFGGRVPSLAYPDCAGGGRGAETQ
In outline: as §1

The target in a further test is T11, ELF3 (Homo sapiens, UniProt P78545 1-371).
T11 sequence: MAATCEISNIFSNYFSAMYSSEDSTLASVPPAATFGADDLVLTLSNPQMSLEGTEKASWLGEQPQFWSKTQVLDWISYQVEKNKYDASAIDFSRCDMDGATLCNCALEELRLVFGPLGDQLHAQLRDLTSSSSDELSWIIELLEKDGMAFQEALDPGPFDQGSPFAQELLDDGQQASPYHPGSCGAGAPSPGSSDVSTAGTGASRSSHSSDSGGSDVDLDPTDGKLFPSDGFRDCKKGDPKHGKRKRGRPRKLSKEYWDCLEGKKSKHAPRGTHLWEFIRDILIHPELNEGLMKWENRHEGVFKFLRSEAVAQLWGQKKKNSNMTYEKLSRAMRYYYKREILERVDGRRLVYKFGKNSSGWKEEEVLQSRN
In outline:
as §1

The target in another test is ETV1 (Homo sapiens, UniProt P50549 1-477). In outline:
as §1

Sequence of ETV1 (P50549 whole entry): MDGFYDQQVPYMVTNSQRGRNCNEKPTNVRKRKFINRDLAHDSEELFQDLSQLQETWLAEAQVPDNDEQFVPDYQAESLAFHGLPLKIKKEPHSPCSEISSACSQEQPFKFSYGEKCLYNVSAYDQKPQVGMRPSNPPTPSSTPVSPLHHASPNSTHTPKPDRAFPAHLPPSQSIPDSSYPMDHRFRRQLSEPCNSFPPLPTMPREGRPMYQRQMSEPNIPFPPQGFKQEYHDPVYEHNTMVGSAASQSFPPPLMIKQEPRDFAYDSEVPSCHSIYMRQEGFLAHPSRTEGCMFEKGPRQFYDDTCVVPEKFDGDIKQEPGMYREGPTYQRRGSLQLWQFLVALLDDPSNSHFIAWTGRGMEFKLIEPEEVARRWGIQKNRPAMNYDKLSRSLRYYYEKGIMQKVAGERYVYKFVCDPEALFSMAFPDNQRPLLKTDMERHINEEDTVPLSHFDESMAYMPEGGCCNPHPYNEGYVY
Sequence of ELF1 (P32519 whole entry): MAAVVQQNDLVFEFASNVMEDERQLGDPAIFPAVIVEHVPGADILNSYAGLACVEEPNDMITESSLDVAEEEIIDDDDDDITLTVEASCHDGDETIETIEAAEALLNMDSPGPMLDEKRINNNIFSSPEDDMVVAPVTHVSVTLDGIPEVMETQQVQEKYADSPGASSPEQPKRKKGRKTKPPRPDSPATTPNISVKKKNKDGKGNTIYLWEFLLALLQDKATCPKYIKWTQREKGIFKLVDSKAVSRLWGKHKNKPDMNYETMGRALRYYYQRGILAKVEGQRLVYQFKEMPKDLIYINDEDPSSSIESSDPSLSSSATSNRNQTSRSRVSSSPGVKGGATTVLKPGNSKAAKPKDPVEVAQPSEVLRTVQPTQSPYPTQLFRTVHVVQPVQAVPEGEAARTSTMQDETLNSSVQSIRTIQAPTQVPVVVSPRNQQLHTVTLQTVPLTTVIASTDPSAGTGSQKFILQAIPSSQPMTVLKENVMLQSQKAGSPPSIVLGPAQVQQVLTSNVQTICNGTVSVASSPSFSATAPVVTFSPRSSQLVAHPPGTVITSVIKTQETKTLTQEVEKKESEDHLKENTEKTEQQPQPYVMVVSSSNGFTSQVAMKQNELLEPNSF
Sequence of ELF4 (Q99607 whole entry): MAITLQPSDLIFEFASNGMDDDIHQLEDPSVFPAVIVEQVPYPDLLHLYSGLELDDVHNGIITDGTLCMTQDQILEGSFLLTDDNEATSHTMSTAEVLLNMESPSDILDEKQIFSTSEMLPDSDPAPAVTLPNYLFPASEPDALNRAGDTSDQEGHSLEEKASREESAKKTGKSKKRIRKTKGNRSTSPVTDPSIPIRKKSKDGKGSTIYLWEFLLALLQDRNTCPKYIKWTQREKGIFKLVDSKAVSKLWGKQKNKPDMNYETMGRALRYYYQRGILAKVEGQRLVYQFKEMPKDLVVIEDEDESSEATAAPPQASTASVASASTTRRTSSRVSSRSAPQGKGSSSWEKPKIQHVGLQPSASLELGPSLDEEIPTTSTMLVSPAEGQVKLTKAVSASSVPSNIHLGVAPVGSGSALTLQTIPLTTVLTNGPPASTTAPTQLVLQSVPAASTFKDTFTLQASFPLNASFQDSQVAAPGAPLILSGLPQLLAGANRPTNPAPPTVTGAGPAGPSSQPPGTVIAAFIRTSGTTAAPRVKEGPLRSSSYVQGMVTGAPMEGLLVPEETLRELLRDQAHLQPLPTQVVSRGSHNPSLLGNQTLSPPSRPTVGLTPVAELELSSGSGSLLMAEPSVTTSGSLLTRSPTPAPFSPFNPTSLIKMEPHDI
Sequence of ETV5 (P41161 whole entry): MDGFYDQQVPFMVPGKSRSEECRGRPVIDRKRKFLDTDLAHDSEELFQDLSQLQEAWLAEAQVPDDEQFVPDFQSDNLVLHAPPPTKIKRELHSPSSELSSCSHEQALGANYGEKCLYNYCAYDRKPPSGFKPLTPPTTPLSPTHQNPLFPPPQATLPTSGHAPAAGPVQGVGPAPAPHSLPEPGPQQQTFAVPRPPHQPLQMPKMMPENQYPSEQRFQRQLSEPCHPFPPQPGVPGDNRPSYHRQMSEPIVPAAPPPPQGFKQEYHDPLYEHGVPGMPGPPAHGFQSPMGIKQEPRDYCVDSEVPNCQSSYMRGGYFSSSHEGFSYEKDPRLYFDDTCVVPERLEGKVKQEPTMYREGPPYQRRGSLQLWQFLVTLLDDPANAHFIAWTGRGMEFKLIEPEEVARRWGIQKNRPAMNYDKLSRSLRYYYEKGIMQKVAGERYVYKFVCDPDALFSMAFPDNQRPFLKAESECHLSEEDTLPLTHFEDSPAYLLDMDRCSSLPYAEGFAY
Sequence of SPIB (Q01892 whole entry): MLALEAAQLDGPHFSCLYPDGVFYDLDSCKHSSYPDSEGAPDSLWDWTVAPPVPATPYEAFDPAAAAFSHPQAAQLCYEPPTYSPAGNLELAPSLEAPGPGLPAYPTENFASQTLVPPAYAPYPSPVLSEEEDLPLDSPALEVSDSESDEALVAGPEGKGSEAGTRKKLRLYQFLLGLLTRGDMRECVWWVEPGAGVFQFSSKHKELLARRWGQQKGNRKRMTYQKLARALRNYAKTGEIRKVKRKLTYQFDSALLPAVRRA

For the sequence GATGCG, the binding signal in the test with FLI1 was 1.07 fold enrichment (6-mer frequency, TF over GST control); with ELK1 it was 1.14 fold enrichment (6-mer frequency, TF over GST control); with GABPA, 1.16 fold enrichment (6-mer frequency, TF over GST control); in the test with ERG, 1.16 fold enrichment (6-mer frequency, TF over GST control); in the test with ELF1 it was 1.11 fold enrichment (6-mer frequency, TF over GST control); with EHF, 1.16 fold enrichment (6-mer frequency, TF over GST control). The binding signal with SPI1 is 1.14 fold enrichment (6-mer frequency, TF over GST control); in the test with SPIB, 1.19 fold enrichment (6-mer frequency, TF over GST control); with ELK3 it was 1.1 fold enrichment (6-mer frequency, TF over GST control); in the test with FEV it was 1.15 fold enrichment (6-mer frequency, TF over GST control); with ETV5 it was 1.14 fold enrichment (6-mer frequency, TF over GST control); with SPIC, 1.24 fold enrichment (6-mer frequency, TF over GST control). Also, the binding signal with ELF4 was 1.14 fold enrichment (6-mer frequency, TF over GST control); with ELK4, 1.32 fold enrichment (6-mer frequency, TF over GST control); with ETV2 it was 1.16 fold enrichment (6-mer frequency, TF over GST control); with ELF3, 1.11 fold enrichment (6-mer frequency, TF over GST control); with ETV1 it was 1.06 fold enrichment (6-mer frequency, TF over GST control).

(Values after PMC7862700, “An all-to-all approach to the identification of sequence-specific readers for epigenetic DNA modifications on cytosine”.)
